# This is a sample that favours compounds with a hit; in the whole collection about 7.6% have one here.
# M1 agonist: agonists of M1 muscarinic receptor; AID 626; B-score at 10 µM; CHO-M1 cells, Fluo-4 calcium fluorescence, agonist mode; active compounds read high; 3% of 64,000 active;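 active = fluorescence rise, raw or as B-score row- and column-corrected plate score, outside the 99.7% band of its plate's samples, either direction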
# Cav3 T inh: blocks human Cav3.2 T-type calcium channel. O95180. Cav3.2-expressing cells, Fluo-4 calcium fluorescence FDSS; active compounds read low. B-score at 10 µM. 4% of 100,000 active. AID 449739;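 active = single-dose well whose peak fluorescence ratio is a statistical outlier from its plate by either plate-standardised score or position-corrected B-score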
# M1 antag: M1 muscarinic receptor (rat) antagonism | B-score at 10 µM | 3.4% of 64,000 active | CHO-M1 cells, Fluo-4 calcium, ACh EC80 antagonist mode; active compounds read low;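 active = calcium fluorescence response, raw or row-and-column corrected B-score, differing from the plate sample mean either way at a set confidence level, mostly lower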
# PLAP activator: human PLAP activation; P05187; purified PLAP enzyme, luminescent substrate read-out; active compounds read high; activation fold at 20 µM; 1.2% of 96,000 active; AID 696; in the data active = activation fold above about 2
# Target sequence (P05187 whole entry, looked up): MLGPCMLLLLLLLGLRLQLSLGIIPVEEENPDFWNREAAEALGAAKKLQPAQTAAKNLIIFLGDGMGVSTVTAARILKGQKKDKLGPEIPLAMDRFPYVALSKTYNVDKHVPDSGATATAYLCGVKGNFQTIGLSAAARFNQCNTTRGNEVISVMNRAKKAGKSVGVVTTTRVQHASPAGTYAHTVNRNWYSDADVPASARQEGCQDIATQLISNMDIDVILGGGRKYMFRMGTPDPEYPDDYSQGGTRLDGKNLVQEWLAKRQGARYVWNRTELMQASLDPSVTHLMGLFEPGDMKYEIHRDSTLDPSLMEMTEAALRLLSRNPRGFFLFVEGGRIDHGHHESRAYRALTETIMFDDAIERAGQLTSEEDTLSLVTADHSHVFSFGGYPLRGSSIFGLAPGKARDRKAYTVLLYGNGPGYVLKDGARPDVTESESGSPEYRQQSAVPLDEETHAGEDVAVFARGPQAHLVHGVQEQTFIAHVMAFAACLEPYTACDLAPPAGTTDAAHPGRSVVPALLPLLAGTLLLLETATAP
# * = called active by the depositor; nt = no result shown.
SMILES,M1 agonist,Cav3 T inh,M1 antag,PLAP activator
O=S(=O)(c1ccccc1)n1nc(-c2ccccc2)nc1NCc1ccco1,0.527,-4.52*,0.296,0.9
CCOC(=O)C(C)Oc1ccsc1C(=O)OC (stereo not drawn),nt,2.29,nt,0.9
CCC(c1nnc(SCC(=O)Nc2ccc(C(=O)Nc3ccccc3OC)cc2)o1)N(C)C (stereo not drawn),-0.484,-1.25,0.00503,2.3*
COc1ccc(CCNC(=O)C2CCN(Cc3nc(-c4cccc(Cl)c4)oc3C)CC2)cc1OC,-0.28,nt,0.304,2.2*
CCCN1C2CCCC1CC(NC(=O)c1cc(OC)c(OC)c(OC)c1)C2 (stereo not drawn),0.353,0.799,-2.57,1.2
C=CCNC(=S)NNC(=O)c1ccccc1,nt,0.801,nt,1.7
COc1ccccc1NC(=O)CCN1CCN(Cc2ccccc2)CC1,nt,1.4,nt,2*
COC(=O)c1cccc(COC(=O)c2ccc(CS(=O)(=O)c3ccc(C)cc3)cc2)c1,nt,0.0293,nt,1.2
CC(=O)N1CCN(c2nc(CC(C)C)c3c(c2C#N)CCC3)CC1,-0.849,-1.4,-0.847,1.5
CCCCOc1ccc(C)cc1CN(CCO)CCO,0.333,0.495,2.05*,1.4
O=C(CCCOc1ccccc1)N1CCN(c2ccccc2)CC1,nt,-4.33*,nt,1.3
CC(C)Cc1nc2sc3c(NCc4ccco4)ncnc3c2c2c1COC(C)(C)C2,nt,-0.503,nt,1.5
CCC1=C[C@H]2CN(C1)Cc1c([nH]c3ccccc13)[C@@](C(=O)OC)(c1cc3c(cc1OC)N(C)[C@H]1[C@@](O)(C(=O)OC)[C@H](OC(C)=O)[C@]4(CC)C=CCN5CC[C@]31[C@@H]54)C2,nt,-0.661,nt,nt
O=C(Cc1c[nH]c2ccccc12)Nc1nc2ccccc2[nH]1,0.944,-6.27*,0.308,1.3
COc1ccc2c(c1)c1ncn(CCN3CCCC3)c(=O)c1n2C,-0.0107,nt,-0.231,1.3
COc1ccc(CC(=O)N2CC(C)CC(C)C2)cc1 (stereo not drawn),nt,1.89,nt,1
Clc1ccc(Cc2noc(Cc3ccccc3)n2)cc1Cl,-0.266,-0.282,1.85*,0.8
Cc1cc(C)n(C(=O)C23CC4CC(CC(C4)C2)C3)n1,-0.161,-5.58*,0.384,1.3
CCOC(=O)C1CCCN(c2c(NCCN(C)Cc3ccccc3)c(=O)c2=O)C1 (stereo not drawn),-0.586,0.598,-0.54,1
CCc1ccc2[nH]c(=O)c(C(c3nnnn3CCOC)N3CCN(c4ccc(F)cc4)CC3)cc2c1 (stereo not drawn),0.121,-5.65*,0.463,1.3
Cc1ccc(S(=O)(=O)N2CCN(CC(=O)NC3CCCc4ccccc43)CC2)cc1C (stereo not drawn),nt,-3.29,nt,2.1*
O=C(c1ccc2c(=O)n(C3CCCC3)c(=S)[nH]c2c1)N1CCc2ccccc21,nt,-4.58*,nt,1
CS(=O)(=O)N(Cc1ccccc1)c1ccc(C(=O)NCc2ccccc2)cc1,nt,0.0386,nt,0.8
COc1ccc(-c2cc(C(F)(F)F)nc(SCCC(=O)N3CCOCC3)n2)cc1,-0.672,-0.227,1.52,0.9
C=CCOC(=O)C(C#N)c1nc2ccccc2nc1N1CCN(c2ccccc2OC)CC1 (stereo not drawn),-1.09,-9.25*,-0.0639,1.1
SMILES,M1 agonist,Cav3 T inh,M1 antag,PLAP activator
COc1ccc(-n2c(Cc3cccn3C)nnc2SCC(=O)Nc2ccc3c(c2)OCCO3)cc1,-0.458,-10.1*,-0.164,1.8
COc1cc(C)c(C(C)C)cc1S(=O)(=O)n1cnc(C)c1,0.76,-4.79*,0.0677,1.2
N#CC1=C(N)Oc2nc(-c3ccccc3)[nH]c2C1c1cccnc1 (stereo not drawn),-0.0333,0.916,1.12,1
COC(=O)[C@@H](NC(=O)Nc1ccccc1F)C(C)C,1.47,0.607,1.62*,1
CCCCNC(=O)NS(=O)(=O)c1ccc(C)cc1,0.283,0.0724,1.73,nt
O=C(CN1CCN(C(c2ccccc2)c2ccccc2)CC1)NC(=O)NCc1ccco1,-3.17*,-5.1*,-0.507,1.3
O=c1[nH]c(NCCO)nc2c1C1(CCCC1)Cc1ccccc1-2,nt,-4.13*,nt,1.1
Cc1ccc(C(=O)N2c3ccc(F)cc3CCC2C)o1 (stereo not drawn),0.664,nt,0.218,1.1
O=C(c1ccco1)N(Cc1ccc([N+](=O)[O-])cc1)c1ccc(Br)cc1,nt,-6.62*,nt,0.9
O=C(CC1SC(=Nc2ccccc2)N(CCCCO)C1=O)NCc1ccccc1 (stereo not drawn),0.0437,0.183,0.357,1.3
Cc1cccc(C(=O)N=c2c(C#N)cc3c(=O)n4cccc(C)c4nc3n2Cc2ccco2)c1,nt,-1.87,nt,1.6
Cn1nnc(NC(=O)c2ccccc2)n1,nt,0.419,nt,nt
Cc1c(C(=O)NCc2cccnc2)oc2ccc(S(=O)(=O)N3CCCCC3)cc12,2.06,0.284,-0.365,nt
O=C(Nc1ccccc1C(=O)O)c1ccc(Br)o1,nt,nt,nt,1
COc1ccc(NC(=O)CSc2nnc(Cc3cccn3C)n2-c2ccc(OC)cc2)cc1,0.116,-8.09*,-0.00189,1.5
Cc1c(C(=O)NC2CCCc3ccccc32)oc2ccccc12 (stereo not drawn),nt,-4.57*,nt,0.9
COc1ccc(CN(C(=O)Cc2c[nH]c3ccccc23)C(C(=O)NC2CCCCC2)c2ccc(C)o2)cc1 (stereo not drawn),nt,-7.27*,nt,1.5
Cc1ccccc1-n1nnnc1SC1CCOC1=O (stereo not drawn),-0.973,0.756,-0.00526,1.3
C/C(=C\C(=O)c1ccncc1)Nc1ccccc1O,-0.641,-5.7*,-0.102,0.9
Cc1ccc(-c2nnn(CC(=O)N(CC(=O)NCC3CCCO3)c3ccccc3)n2)o1 (stereo not drawn),-0.584,-0.0123,0.12,1.5
CCOC(=O)C1CCN(c2nc3ccccc3nc2C(C#N)C(=O)NCCc2ccccc2)CC1 (stereo not drawn),33*,nt,-0.73,nt
CCOc1ccc(C2CC(c3cccc(OC)c3OC)n3nnnc3N2)cc1Cl (stereo not drawn),-0.692,-4.13*,0.918,1.6
O=C(c1cccc(S(=O)(=O)N2CCOCC2)c1)N1CCCc2ccccc21,-0.83,0.791,-0.0889,1.5
CCOc1ncccc1C(=O)OCc1nnc(-c2ccccc2)o1,-0.194,-1.2,1.44,1.4
CCOc1ccc(NC(=O)C23CC4CC(C2)CC(c2ccccc2)(C4)C3)cc1,nt,-1.87*,nt,0.9
SMILES,M1 agonist,Cav3 T inh,M1 antag,PLAP activator
Cc1ccc(-c2ccc(/C=N/N3C(=O)C4C5C=CC(C6CC56)C4C3=O)o2)c([N+](=O)[O-])c1 (stereo not drawn),nt,-5.11*,nt,1
Cc1ccc(S(=O)(=O)N2CCN(CC(=O)NC3CCCc4ccccc43)CC2)c(C)c1 (stereo not drawn),nt,-2.44,nt,70.9
O=C(NNC(=S)Nc1ccccc1)c1ccncc1,nt,nt,nt,2*
COc1ccc(C(c2nnnn2C2CCCC2)N2CCC(C)CC2)cc1 (stereo not drawn),-0.767,-4.44*,-0.125,1.7
CSc1ccc(S(=O)(=O)NCc2ccc(Cl)cc2Cl)cc1,nt,-0.161,nt,0.8
CN(Cc1ccccc1)S(=O)(=O)c1ccc(C(=O)Nc2nnc(C3CC3)o2)cc1,0.7,-1.14,0.125,1.1
Cc1ccc(Cn2c(CN(C)Cc3ccccc3)nc3c2c(=O)n(C)c(=O)n3C)cc1,-0.262,-5.23*,-0.183,1.5
O=C(NCc1ccco1)C1CCN(c2nc3ccccc3n2Cc2ccc(F)cc2)CC1,0.0592,-8.27*,-0.574,1.2
CC(C)CC(CO)N1CCN(C(=O)c2cccc(Cl)c2)CCC1=O (stereo not drawn),nt,-0.125,nt,nt
CCOc1ccc(NC(=O)CN(C)CC(=O)Nc2ccccc2C#N)cc1OCC,0.514,0.499,0.134,1.8
CCOC(=O)Cn1c(=O)sc2ccccc21,-0.00153,-0.0332,0.022,1.1

# Assay outcomes from PubChem.
